Results filed as inconclusive are left out. The source made the active and inactive calls. The call rests on the fitted dose curve; in most records, active means well fitted curve in the direction sought with a large enough effect; inconclusive means small, poorly fitted or top-dose-only effect, or another doubt; inactive means no such curve, though single readings can be large; an effect the other way counts as inactive or inconclusive.
What was measured:
[1] = MCF7 Cancer Cell Toxicity qHTS against the NCATS CANVASS Library (AID 1347369); conditions: MCF7 viability, ATP luminescence (CellTiter-Glo), 72 h; at 15.3 µM (top of the series)
Outline: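 Cytotoxicity was measured as CellTiterGlo luminescence (ATP) after 72 h at 37 °C. The cells were MCF7 at 500 per well, with an 11-point compound concentration series.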

[2] = qHTS for ATAD5 Antagonist screened against the NCATS CANVASS Library (AID 1347370);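 further: HEK293T cells carrying an ATAD5 luciferase reporter co-treated with 10 µM 5-fluorouridine; nearly all actives have a fitted effect of over 65% in size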
Outline: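 HEK293T cells with stably integrated ATAD5-luciferase reporter, 2000/well, 5 h attachment; compounds plus 10 µM 5-fluorouridine, 16 h at 37 °C. Luciferase luminescence read, with CellTiter-Fluor viability read first.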

[3] = J3T Cancer Cell Toxicity qHTS against the NCATS CANVASS Library (AID 1347371);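 further: J3T is a canine glioma cancer cell line seeded at 500 cells per well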
Outline: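 Cells plated at 500 per well, compounds pin-transferred, plates incubated 72 hr at 37C, then CellTiterGlo added and luminescence read to measure ATP content.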

[4] = molecular target: Nuclear receptor subfamily 1 group I member 3 (Homo sapiens) (UniProt Q14994); assay: qHTS for Constitutive Androstane Receptor (CAR) Antagonist screened against the NCATS CANVASS Library (AID 1347372);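 further: cells stimulated with 50 nM CITCO agonist so inhibition reflects antagonism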
Chain of Nuclear receptor subfamily 1 group I member 3 (Homo sapiens) (Q14994 whole entry, looked up): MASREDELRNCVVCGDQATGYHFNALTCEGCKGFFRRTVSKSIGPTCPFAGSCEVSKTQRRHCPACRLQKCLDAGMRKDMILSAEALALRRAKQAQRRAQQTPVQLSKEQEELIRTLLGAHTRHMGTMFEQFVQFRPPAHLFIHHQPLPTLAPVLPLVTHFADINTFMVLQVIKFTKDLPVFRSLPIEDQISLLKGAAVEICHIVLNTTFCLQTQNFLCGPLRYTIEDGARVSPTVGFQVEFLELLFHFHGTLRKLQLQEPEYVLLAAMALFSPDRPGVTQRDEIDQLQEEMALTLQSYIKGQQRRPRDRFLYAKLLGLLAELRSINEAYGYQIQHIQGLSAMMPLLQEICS
Outline: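 HepG2 cells stably carrying hCAR and CYP2B6-2.2kb luciferase reporter, 2500 cells/well, compound with 50 nM CITCO agonist for 24hr at 37C. ONE-Glo luminescence measured CAR activity; CellTiter-Fluor read viability.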

[5] = molecular target: Nuclear receptor subfamily 1 group I member 3 (Homo sapiens) (UniProt Q14994); assay: qHTS for Constitutive Androstane Receptor (CAR) Agonist screened against the NCATS CANVASS Library (AID 1347373);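 further: every well also contained 1.5 µM PK11195 alongside the test compound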
Outline: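 HepG2-hCAR-CYP2B6 cells, 2500/well, attached 4hr; cpd + PK11195 1.5uM final; 24hr 37C 5% CO2. CellTiter-Fluor viability read, then ONE-Glo luminescence for CAR activation.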

[6] = qHTS for Hypoxia signaling pathway (HIF-1) antagonists against the NCATS CANVASS Library (AID 1347374);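 further: HRE-bla ME-180 cells stimulated with cobalt chloride to stabilize HIF-1alpha; nearly all actives have a fitted effect of over 60% in size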
Source text: Natural products and their derivatives continue to be wellsprings of nascent therapeutic potential. However, many laboratories have limited resources for biological evaluation, leaving their previously isolated or synthesized compounds largely or completely untested. To address this issue, the Canvass library of natural products was assembled (https://tripod.nih.gov/canvass), in collaboration with academic and industry researchers, for quantitative high-throughput screening (qHTS) across a diverse set of cell-based and biochemical assays. […] We collected pure natural products to circumvent deconvolution and structure elucidation due to time and resource limitations. The library was formatted into 1536-well plates and evaluated in 50 qHTS (in an 11-pnt concentration series) bioassays with broad scope of disease-relevant mechanisms. The resulting data set from 50 different assays was then systematically analyzed to identify overall trends and specific natural products with interesting biological activities. […] The compounds were also tested for auto fluorescence that may interfere with the biological target readout resulting in potential false positives and/or negatives. […]
HIF-1 antagonist assay protocol: 1. […] The fluorescence intensity was obtained using the EnVision (PerkinElmer, Shelton, CT) plate reader using a 405 nm excitation, and 460 and 530 nm emission filters. […]

[7] = qHTS for Hypoxia signaling pathway (HIF-1) agonists against the NCATS CANVASS Library (AID 1347375)
Outline: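 ME-180 HRE-bla reporter cells; 2,000/well, 0.5% dialyzed FBS; cpd added after 5 h, 17 h 37C/5% CO2; CCF4-AM 2 h RT; FRET 460/530 nm; CellTiter-Glo viability same wells, 30 min.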

[8] = 10-beta competent E. coli microbial cell viability qHTS against the NCATS CANVASS Library (AID 1347376)
Outline: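 E. coli 10-beta, 0.2 OD; cpds 11-pt; o/n 37C, 5% CO2; BacTiter-Glo 20 min RT; luminescence (ATP) = viable cells. Daunomycin ctrl.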

[9] = DH5-alpha competent E. coli microbial cell viability qHTS against the NCATS CANVASS Library (AID 1347377)
Outline: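 qHTS, 11-pt; E. coli DH5-alpha, 0.2 OD; o/n 37C/5% CO2; BacTiter-Glo, 20 min RT; luminescence.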

[10] = qHTS for H2AX Agonists against the NCATS CANVASS Library (AID 1347378)
Outline: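 Phospho-H2AX (S139) in CHO-K1 lysates measured by HTRF, reported as 665/615 nm emission ratio after 24 hr antibody incubation at room temperature. Cells were first treated with a compound series for 3 hr at 37C (0.76% DMSO final).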

Measured: outcome

C[C@@H]1O[C@@H](OC[C@H]2O[C@@H](Oc3c(-c4ccc(O)c(O)c4)oc4cc(O)cc(O)c4c3=O)[C@H](O)[C@@H](O)[C@@H]2O)[C@H](O)[C@H](O)[C@H]1O
inactive: [1] | [2] | [3] | [4] | [5] | [6] | [7] | [8] | [9] | [10]
